Hits are enriched below; roughly 1.6% of the tested compounds scored in any of these assays.
LMNA splice mod: LMNA splicing modulation | HeLa LMNA splicing GFP/RFP minigene ratio, 48 h | Potency, µM (series often up to 46.1 µM), for the others: top-dose ratio change, negative = inhibition, hits mostly inhibitors | 200,000 tested, 0.01% active; active = well fitted inhibition curve with a large enough effect in the signal ratio, with a control signal flat, not every such curve was filed as active; inconclusive = small, poorly fitted or top-dose-only effect, or effect the other way, or a change in a side signal; the % refers to the signal ratio; note: potency is the fitted concentration of half-maximal effect; % is set by controls: 0 for no effect and ±100 for the full control effect
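Read-out is the ratio of GFP to DsRed2 object intensity, acquired by 488 nm laser-scanning cytometry on HeLa lamin A-EGFP minigene reporter cells. Compound incubation 48 hrs at 37 °C in Opti-MEM with 2% FBS; DMSO 0.5% final.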
HTT cytoprotect: Huntington cell model cytoprotection by ATP luminescence; PC12 HTT-Q103 induced, cytoprotection, ATP luminescence, 40 h; 230,000 tested, 0.14% active; AID 1471; Potency, µM (series often up to 56.4 µM), without a hit: cytoprotection (ATP increase), actives largely listed as activators; note: potency is the fitted concentration of half-maximal effect; % of control where 0% means no effect; nearly all actives have a fitted effect of over 45% in size
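PC12 cells with ecdysone-inducible HTT exon 1 Q103-GFP, induced with 100 nM tebufenozide and co-treated with library compounds in a dose series (1536-well, 1500 cells/well). Cytoprotection read as ATP content by ATPlite luminescence.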
NPSR antagonist: antagonists of human neuropeptide S receptor cAMP signaling | Q6W5P4 | CHO-NPSR cells, cAMP TR-FRET, antagonist mode | Potency, µM (series often up to 38.3 µM), for inactives: at the highest dose activity change, negative = inhibition, actives largely listed as inhibitors | 220,000 tested, 1% active; note: potency is the fitted concentration of half-maximal effect; % is set by controls: 0 for no effect and ±100 for the full control effect; nearly all actives have a fitted effect of over 50% in size
IMPase Li cell: IMPase inhibition in cells with lithium potentiation; AID 1457; 210,000 tested, 0.35% active; Potency, µM (top dose mostly 59.4 µM), for the others: at the highest dose activity, negative = IMPase inhibition, most hits filed as inhibitors; CHO-M1 cells, IP1 TR-FRET (IP-One), carbachol + lithium;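 note: IP1 builds up when IMPase is blocked and the TR-FRET signal falls; potency is the fitted concentration of half-maximal effect; plate controls were basal vehicle for no effect and high inhibitor control for full effect; nearly all actives have a fitted effect of over 50% in size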
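Steps: plate 2000 CHO-M1 cells per well and culture 16–30 h; add compound and lithium; incubate 30 min, 37C; add d2-IP1 tracer and Eu cryptate anti-IP1 antibody in lysis buffer; read after 10 min at room temperature.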
IMPase cell inh: membrane-permeable compound that blocks inositol monophosphatase. inhibition (IP1 accumulation), % at 46.1 µM. 120,000 tested, under 10 active. P97697. CHO-M1 cells, IP1 accumulation, HTRF TR-FRET ratio. AID 901; active = well fitted curve in the direction sought with a large enough effect in the signal ratio, not every such curve was filed as active; inconclusive = small, poorly fitted or top-dose-only effect, or a change in a side signal; inactive = no such curve, though single readings can be large or run the other way; the % refers to the signal ratio;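 note: cells stimulated with carbachol in lithium chloride buffer; plate controls were DMSO basal wells for no effect and reference inhibitor wells for full effect; higher means more IMPase inhibition seen as more IP1 and lower FRET ratio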
Target sequence (P97697 whole entry, looked up): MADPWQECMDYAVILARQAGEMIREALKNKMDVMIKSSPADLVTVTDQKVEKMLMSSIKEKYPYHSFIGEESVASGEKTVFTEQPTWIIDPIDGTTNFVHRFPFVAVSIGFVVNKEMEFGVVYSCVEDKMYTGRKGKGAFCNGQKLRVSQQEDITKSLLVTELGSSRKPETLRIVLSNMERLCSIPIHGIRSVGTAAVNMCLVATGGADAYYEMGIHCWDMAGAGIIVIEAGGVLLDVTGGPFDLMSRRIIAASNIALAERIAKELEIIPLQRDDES
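CHO-M1 cells (CHO stably expressing M1 receptor), compound up to 46 uM final, stimulated with carbachol (50 uM as added) in buffer with 50mM LiCl, pH 7.4, 30 min at 37C. Cytosolic IP1 read by TR-FRET; AC50 from Hill fits.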
HTT aggregate: inhibitors of mutant huntingtin aggregate formation in PC12 cells. PC12 HttQ103-GFP aggregates, Acumen cytometry, 40 h. Potency, µM (top dose mostly 46.1 µM), for the others: at the top dose activity change, negative = inhibition, most hits filed as inhibitors. 220,000 tested, 1.1% active. AID 1688; note: potency is the fitted concentration of half-maximal effect; % is set by controls: 0 for no effect and ±100 for the full control effect; nearly all actives have a fitted effect of over 60% in size
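Inducible Q103 Huntingtin exon 1–GFP PC12 line, 1500 cells/well in phenol red free DMEM with 5% equine and 5% calf serum. Tebufenozide 100 nM induced expression; compounds titrated; aggregates quantified by cytometry.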
An asterisk follows results filed as active; ? = inconclusive; / = no result given; [ ] = another dose, or the depositor's remark. Unless noted, calls come from the whole dose curve; as a rule, active = well fitted curve in the direction sought with a large enough effect; inconclusive = small, poorly fitted or top-dose-only effect, or another doubt; inactive = no such curve, though single readings can be large; an effect the other way counts as inactive or inconclusive.

SMILES	LMNA splice mod	HTT cytoprotect	NPSR antagonist	IMPase Li cell	IMPase cell inh	HTT aggregate
CC1Cc2ccccc2N1C(=O)CN(C)S(=O)(=O)c1cccc2cccnc12 (stereo not given)	-4%	-18%	-10%[46.1 µM]	-9%[38.3 µM]	-2	0.032µM*
COc1ccc(NC(=O)CN(c2ccccc2OC)S(C)(=O)=O)c(OC)c1	/	/	/	/	4	/
COc1ccc(C(=O)Nc2cc(C(=O)c3ccccc3)c(C)oc2=O)cc1	0%	-35%	?	-2%[38.3 µM]	8	11%[9.22 µM]
COc1ccc(NC(=O)Cc2ccc(Cl)c(Cl)c2)cn1	/	-35%	-5%	-7%	/	-14%
COC(=O)/C=C/S(=O)(=O)c1ccc(NC(C)=O)cc1	?	-141%	?	16%[38.3 µM]	5	10µM*
CCSc1nnc(NC(=O)C(C)(C(F)(F)F)C(F)(F)F)s1	-16%	-44%	-8%[46.1 µM]	38%[38.3 µM]	0	25µM*
Oc1ccc(/C=N/Nc2ncc(Br)cn2)c(O)c1	?	36%[10 µM]	-24%	5%	/	13µM*
Cc1cc2cc3c(cc2nc1SCC(=O)O)CCC3	/	-10%[10 µM]	58%	3.5µM*	/	-11%[9.22 µM]
CCC(CO)Nc1ncc([N+](=O)[O-])cc1C#N (stereo not given)	-9%	-47%[10 µM]	4%[46.1 µM]	-5%	2	-1%
CNC(=O)CN1C(=O)C2C3C=CC(C3)C2C1=O (stereo not given)	-14%	18%[10 µM]	-24%[46.1 µM]	-2%	-1	9%
Cc1ccc(NC(=O)CN(C)Cc2nc3c(Br)cc(Br)cc3c(=O)[nH]2)cc1	/	/	-8%	-8%	/	-10%
O=C(CC(=O)c1cc(Cl)ccc1O)c1ccccc1	?	4%[10 µM]	?	12%[38.3 µM]	1	11µM*
COc1cc(SC)ccc1C(=O)Nc1ccc(C)cc1	/	-2%[10 µM]	31%	13%	/	12%[9.22 µM]
OC[C@H]1O[C@@H](n2cnc3c(N[C@H]4C[C@H]5CC[C@@H]4C5)ncnc32)[C@H](O)[C@@H]1O	/	-20%	/	-9%	/	/
c1coc(CNc2nc(-c3ccncc3)cs2)c1	?	-13%[10 µM]	0%[46.1 µM]	-5%	-6	14µM*
CC(C)n1c(-c2ccc(C(C)(C)C)cc2)n[nH]c1=S	29%	-20%	-8%[46.1 µM]	17%[38.3 µM]	9	8.9µM*
COc1ccc2cccc(N3CCN(CCNC(=O)c4ccc(F)cc4)CC3)c2c1	/	-56%	/	2%	3	/
CCN(CC)P(=O)(Nc1ccccc1Br)c1ccc(N(C)C)cc1NC(=O)c1ccco1 (stereo not given)	4%[46 µM]	6%	7.9µM*	3%	/	-24%
COC(=O)c1sc(NC(=S)NC(=O)c2cccc(C)c2)nc1C	-2%	-16%[10 µM]	-26%	-9%	/	2%
Cc1ccc2c(c1)[nH]c1c(N3CCN(Cc4ccccc4)CC3)ncnc12	?	-85%[0.074 µM]	?	37%[38.3 µM]	2	7.1µM*
O=C(Nc1cccnc1)Nc1ccccc1Cl	-10%	0.79µM*	-19%[46.1 µM]	10%[38.3 µM]	-10	/
Cc1ccc(-c2nn(-c3ccccc3)cc2/C=N/NC(=O)c2ccc(Br)o2)cc1	?	-42%	7.9µM*	19%[38.3 µM]	12	7.1µM*
Cc1ccccc1S(=O)(=O)Cc1ccc(C(=O)N2CCN(c3cccc(C)c3C)CC2)o1	?	-40%[10 µM]	?	14%	4	13µM*
c1ccc(C(c2cccc3c2ccc2ccccc23)[C@H](c2ccccc2)c2cccc3c2ccc2ccccc23)cc1 (stereo not given in full)	/	/	/	3%	/	/
CN(C)CCN(Cc1ccccc1)S(=O)(=O)c1cccc2cccnc12	/	2%	/	/	/	/
C[C@H]1C[C@H]2[C@H]3CCC4=CC(=O)C=C[C@@]4(C)[C@]3(F)[C@H](O)C[C@]2(C)[C@@]1(O)C(=O)COP(=O)(O)O	/	-22%[10 µM]	/	10%	/	/
O=[N+]([O-])c1cc(CN2CCCC2)c2cccnc2c1O	-4%	/	3%	3%	/	?
CCOc1ccc(OCCSc2nc3ccccc3[nH]2)cc1	?	9%[10 µM]	2%	30%	12	?
CCCOc1ccc(/C(O)=C2/C(=O)C(=O)N(CCCOC)C2c2ccncc2)cc1 (stereo not given)	-3%	-2%[0.074 µM]	20%[46.1 µM]	-24%[38.3 µM]	-7	16%
O=c1c2ccccc2c(C=NC2CCN(Cc3ccccc3)CC2)c(O)n1Cc1ccc2c(c1)OCO2	-28%[46 µM]	-62%	-31%	10%	/	-2%

Assay outcomes deposited in PubChem by National Center for Advancing Translational Sciences (NCATS).
